# Bfl-1 A1 inh – inhibitors of the anti-apoptotic protein A1, read as caspase activation; actives 0.066% (n = 330,000); MEF A1-2A-BIM cells, Caspase-Glo 3/7 luminescence, 3 h; percent of clofoctol response, vehicle zero; caspase activation, % (no concentration beside the values); AID 2462;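 active means over half of replicate activation scores above 10%, or exactly half above 10 with the replicate mean above 10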
# Mdm2-MdmX inh – inhibitors of human Mdm2/MdmX interaction. O15151+Q00987. SaOS-2 split-luciferase Mdm2/MdmX complementation, luminescence. inhibition, % at 8 µM. actives 3% (n = 330,000);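 active means inhibition of at least 50% at 8 µM in the primary screen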
# Target sequence (O15151 whole entry, looked up): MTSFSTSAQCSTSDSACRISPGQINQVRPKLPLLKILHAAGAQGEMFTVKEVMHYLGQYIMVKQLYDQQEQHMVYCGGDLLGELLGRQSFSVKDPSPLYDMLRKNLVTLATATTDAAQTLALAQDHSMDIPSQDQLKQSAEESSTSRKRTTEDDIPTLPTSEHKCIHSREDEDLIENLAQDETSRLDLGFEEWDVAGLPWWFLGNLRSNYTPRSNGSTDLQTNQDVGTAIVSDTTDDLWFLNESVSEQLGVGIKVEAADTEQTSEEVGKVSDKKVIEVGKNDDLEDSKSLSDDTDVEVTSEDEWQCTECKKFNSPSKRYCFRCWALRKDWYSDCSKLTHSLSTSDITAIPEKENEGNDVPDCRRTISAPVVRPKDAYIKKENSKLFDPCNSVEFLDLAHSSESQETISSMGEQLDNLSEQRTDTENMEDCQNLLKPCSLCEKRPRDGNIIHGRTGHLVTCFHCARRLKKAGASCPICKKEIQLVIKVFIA
# Target sequence (Q00987 whole entry, looked up): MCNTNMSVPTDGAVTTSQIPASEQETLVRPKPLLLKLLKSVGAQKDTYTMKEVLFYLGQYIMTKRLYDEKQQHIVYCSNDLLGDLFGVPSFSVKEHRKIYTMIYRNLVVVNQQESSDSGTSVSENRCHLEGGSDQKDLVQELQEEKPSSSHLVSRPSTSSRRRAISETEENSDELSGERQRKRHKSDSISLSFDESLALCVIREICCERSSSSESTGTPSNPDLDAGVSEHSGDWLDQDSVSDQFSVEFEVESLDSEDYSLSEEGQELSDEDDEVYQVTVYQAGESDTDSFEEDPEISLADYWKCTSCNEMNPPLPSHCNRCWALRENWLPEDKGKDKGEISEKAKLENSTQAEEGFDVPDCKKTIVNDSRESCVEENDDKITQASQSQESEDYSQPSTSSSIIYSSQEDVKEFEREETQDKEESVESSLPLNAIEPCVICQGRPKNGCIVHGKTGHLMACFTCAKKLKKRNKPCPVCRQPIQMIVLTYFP
# Beta cell apopt – blocks beta cell apoptosis; INS-1E cytokine-induced death, ATP luminescence, 48 h; percent of positive-control rescue, neutral wells zero; actives 0.8% (n = 300,000); AID 435005; protection from apoptosis, % (concentration not given with the values);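 active means Every replicate reaches about 75%, or at least half do and their mean reaches it too, limit read from the data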;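 further: 0% = cytokine-treated negative control wells and 100% = positive control rescue; higher means more ATP so stronger rescue from cytokine killing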
# 697 NFkB inh – lowers PMA/ionomycin-induced NF-kB signal in 697 B cells. 697 B-cell NF-kB luciferase reporter, 16 h. inhibition, % at 4 µM. actives 0.33% (n = 330,000). AID 435022; in the data active means inhibition above about 35%
# Jurkat NFkB inh – inhibitors of the PMA/ionomycin-induced NF-kB reporter in Jurkat cells; PMA/ionomycin-induced NF-kB luciferase reporter, luminescence; actives 0.53% (n = 330,000); inhibition, % at 4 µM; in the data active means inhibition above about 50%
# NTR1 ag – activates human neurotensin receptor 1; activation, % at 20 µM; NTR1-U2OS beta-arrestin-GFP spot imaging, agonist mode; P30989; actives 0.17% (n = 330,000); AID 493036;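 active means activation at or above 40% of the spot to cytoplasm intensity ratio, with at least 20 cells analyzed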;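 further: 0% = DMSO without peptide and 100% = 100 nM NTR1 peptide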
# Active calls of the source: *; . = no result given. This is a sample that favours compounds with a hit; in the whole collection about 3.8% have one here.
SMILES,Bfl-1 A1 inh,Mdm2-MdmX inh,Beta cell apopt,697 NFkB inh,Jurkat NFkB inh,NTR1 ag
NN=C(c1cccc([N+](=O)[O-])c1)c1cccc([N+](=O)[O-])c1,-0.3,-6.9,4.8,6.5,-15.7,0.4
C(#Cc1ccccc1)C[N+]1(CC#Cc2cccc3ccccc23)CCCC1,-0.9,48.4,76.9*,-14.8,24.2,-0.9
O=C(NCc1nc2ccccc2[nH]1)C1=C[C@@H](C2CCCCC2)C[C@@H](OCc2ccc(CO)cc2)O1,1.2,37.3,105.9*,-16.1,12.1,14.9
CC(Sc1nnc(NC2CCCCC2)s1)C(=O)N1CCOCC1 (stereo not given),0.4,0.2,1.1,-6.7,0.9,-0.6
CCN(CC)S(=O)(=O)c1ccc(N2CCN(c3ccccc3OC)CC2)c(N)c1,-0.1,8.4,126.3*,2.5,16.0,-0.1
Cc1cccc(NC(=O)N2CCCc3ccccc32)c1C,0.8,10.4,0.3,13.3,2.1,0.4
Cc1cc[n+](C(C)C(=O)c2ccc(-c3ccccc3)cc2)cc1 (stereo not given),-0.1,31.8,99.3*,15.3,45.4,0.7
CC(C)OCCCNC(=S)N1CCC(C(=O)c2ccc(Cl)cc2)CC1,0.5,20.0,102.0*,-42.2,-45.1,0.7
CCn1c(CC(=O)Nc2ccccc2)nnc1SCC(=O)Nc1nncs1,0.1,9.9,-5.1,10.7,4.6,-0.4
CSc1ccc(/C=N/NC(=O)c2ccc(C)c(C)c2)cc1,0.7,23.0,3.1,1.1,-13.0,4.5
COc1cc(NC2CCCCC2O)c2nc(-c3ccc(Cl)cc3)ccc2c1 (stereo not given),1.5,47.3,80.4*,-18.3,1.2,16.0
COc1cccc(C(=O)Nc2nnc(-c3ccc(Cl)cc3)o2)c1,-0.4,38.2,-3.1,-3.3,1.3,6.4
COC(=O)c1ccc(Oc2cc(C)nc(Cl)n2)cc1,0.9,13.3,-5.8,-20.3,2.2,-0.3
COc1c(CC=C(C)C)cc(C2CC(=O)c3c(O)cc(O)cc3O2)cc1CC=C(C)C (stereo not given),-0.8,20.7,108.1*,-33.6,-16.8,22.0
COc1ccc(C(=O)N/N=C(\c2ccccc2)c2ccccn2)cc1,0.2,.,113.0*,.,.,.
O=C(N/N=C/c1cc(Br)ccc1O)C(=O)Nc1ccccc1OC(F)(F)C(F)F,1.5,.,83.5*,.,.,.
COC(=O)[C@@H](Cc1c[nH]c2ccccc12)NC(=O)CCC(=O)c1ccc(F)cc1,0.9,-14.6,.,-6.4,-9.4,-0.2
CC(C)c1ccc(C(O)Cc2nc3ccccc3n2C)cc1 (stereo not given),0.4,-16.3,-1.3,-73.9,-43.1,0.7
CNC1=C(N(C(C)=O)c2ccc(Br)cc2)C(=O)c2ccccc2C1=O,-3.9,.,131.1*,.,.,.
O=C(CNc1cccc([N+](=O)[O-])c1)N/N=C/c1ccc([N+](=O)[O-])o1,-0.6,3.2,92.9*,-2.4,24.9,4.6
Cn1cccc1/C=N/NC(=O)Cc1cccs1,0.2,10.0,104.5*,1.5,-12.2,3.4
CCOc1cccc(CNCCO)c1OCc1ccc(Cl)cc1,-2.7,-9.3,3.2,-28.5,-16.6,1.7
Oc1ccc(/C=N/Nc2ncc(Br)cn2)c(O)c1,-8.7,-7.3,86.9*,-100.9,-35.5,0.0
C=CCNC(=O)c1ccc(-c2nc3ccccc3nc2-c2ccccc2)cc1,-0.5,2.7,.,11.1,6.6,1.0
CCOC(=O)C1=C(C)NC(C)=C(C(=O)OCC)C1C(=O)OCC(=O)N1CCOCC1,0.0,20.4,-4.7,15.0,-0.2,-1.2
SMILES,Bfl-1 A1 inh,Mdm2-MdmX inh,Beta cell apopt,697 NFkB inh,Jurkat NFkB inh,NTR1 ag
Nc1ccccc1SCCS(=O)(=O)c1ccc(Cl)cc1,-0.1,11.9,-5.1,7.3,-3.0,-0.2
O=C(NC1=NCCS1)C1CCN(S(=O)(=O)c2ccccc2C(F)(F)F)CC1,-0.2,12.9,2.6,-0.6,14.8,2.0
CC(C)Cc1cc(C(=O)Nc2ccc(Br)cc2)no1,-1.3,-111.2,-6.5,4.6,-97.9,-1.0
O=C(Nc1ccc(OC(F)(F)F)cc1)Nc1cccnc1,-4.4,3.3,3.7,-24.3,-17.3,1.6
COCCn1c(N)c(N(Cc2ccccc2)C(=O)COc2ccc(F)cc2Cl)c(=O)[nH]c1=O,0.7,6.6,-7.0,18.9,-6.3,-1.0
COc1ccc2cc(/C=C/C(=O)N3CCN(CC(=O)N4CCCCCC4)CC3)ccc2c1,0.2,-19.7,-2.1,-25.9,-39.9,1.2
CCOC(=O)N1CCC(NC(=O)C2CCCN(Cc3nc(-c4cccc(Cl)c4)oc3C)C2)CC1 (stereo not given),-0.1,32.2,77.5*,-8.4,17.9,4.0
Cc1cccc(N=C/C(C(=O)C(F)(F)F)=C(\O)c2ccco2)c1,0.0,-103.4,1.2,-141.3,-128.9,0.7
Cc1ccc(-c2csc(N3CCC(NS(=O)(=O)c4ccc5c(c4)OCCO5)CC3)n2)cc1,-0.8,29.2,96.8*,-11.8,19.6,4.0
CCOc1cc(C(=O)CSc2nnc(CNc3ccc(Cl)cc3)o2)ccc1NC(=O)CC,8.7*,30.8,67.3,-24.3,24.0,17.2
O=C(CCCCCNC(=O)N1CCn2c1nc1ccccc12)NCc1ccccc1Cl,1.1,13.9,0.3,9.1,20.1,-0.2
Cc1nc(C(=O)NNC(=O)c2c(-c3c(Cl)cccc3Cl)noc2C)cs1,0.0,30.2,85.9*,-19.6,-2.2,-0.6
COc1ccc(C2/C=C\CN(C(=O)c3ccc(C)cc3)[C@H](Cc3ccccc3)C(=O)N2Cc2ccc(F)cc2)cc1 (stereo not given in full),0.6,34.8,77.9*,18.4,33.3,1.4
CCC(c1c(C)n(C)n(-c2ccccc2)c1=O)c1c(C)n(C)n(-c2ccccc2)c1=O,-0.2,9.1,1.7,18.1,7.6,1.5
Cc1ccc(C)c(OCC(=O)NNC(=O)CSC(=S)N2CCCC2)c1,1.2,-3.2,3.5,21.1,2.4,3.0
COc1ccc(N(CC(=O)NCCc2ccccc2)C(=O)CCC(=O)Nc2nccs2)cc1,-0.2,5.1,-3.2,-3.8,0.7,0.6
CCOc1ccc(OCc2ccc(C(=O)N/N=C(\C)c3ccccn3)cc2)cc1,-0.2,.,102.1*,.,.,.
Cc1ccc(NN2C(=O)C=C(c3ccc(Cl)cc3)C2=O)cc1,10.8*,32.2,-4.6,2.6,16.6,39.3
Nc1cc2c3c(cccc3c1)C(=O)N(CCN1CCCC1)C2=O,0.7,.,75.1*,.,.,.
CCOC(=O)C1=C(c2ccccc2)Nc2ncnn2C1c1ccc(C(=O)O)cc1 (stereo not given),1.4,-48.8,-9.7,21.7,1.1,0.2
